Measurements reported in ChEMBL document CHEMBL3988442, “University of Dundee, Small-Polar-MMV Screening Library” (2021).
The campaign covered roughly 48,000 compounds. About 13,000 (27%) showed an effect of 50% or more. The list shows a part of the results.

System: Wolbachia pipientis
Test: Anti-Wolbachia Cell-Based Screen
Format: functional
Parameters: scale not given: in the data most compounds retested in dose-response had high values
Details: 5 µM

SMILES	Percent Effect [%]
c1cc(-c2noc([C@@H]3Cc4nc[nH]c4CN3)n2)ccn1	-6.71
Cc1occc1C(=O)N1CC(C(=O)N2CCOCC2)C2(CCOCC2)C1 (stereo unspecified)	-11.45
CC1CN(c2ncnc3c2cnn3C)CCN1c1nccs1 (stereo unspecified)	136.1
Cc1ccccc1C(C)NC(=O)c1ccc(=O)n(C)c1 (stereo unspecified)	28.6
CCOCCn1c(=O)[nH]c2cc(C(=O)N(C)Cc3cc(C)[nH]n3)ccc21	4.063
Cc1noc(C(C)N2CCN(c3ccc(C#N)cn3)CC2)n1 (stereo unspecified)	146.7
CCN(C)c1ncnc2c1CCN(C(=O)COC)CC2.O=C(O)C(F)(F)F	-4.529
Cc1cc(CC(=O)N(CC2CN(C)CCO2)c2nccs2)no1 (stereo unspecified)	-0.7073
Cc1c(C(=O)N2CCCC(O)(CN(C)C)CC2)c2cc(O)ccc2n1C (stereo unspecified)	-7.516
Cc1ccc2nc(C(=O)N(C)[C@@H]3CC[C@@H](N4CCCC4)[C@@H]3O)cn2c1	129
O=C(O)C(F)(F)F.O=C(c1cnccn1)N1C[C@@H]2CCN(c3cccnc3)C[C@@H]2C1	-9.697
O=C(CCc1ccc(=O)[nH]n1)N1CCCC(COc2ccc(F)cc2)C1 (stereo unspecified)	-3.616
O=C(Nc1ccc(-c2ccn[nH]2)cc1)C1CCCN(Cc2ccoc2)C1 (stereo unspecified)	1.932
CO[C@@H]1CCN(Cc2nccs2)C[C@@H]1Cc1ccccc1.O=C(O)C(F)(F)F	-16.15
CN(Cc1ccccc1)CC1CC2(CO1)CN(Cc1cnn(C)c1)C2 (stereo unspecified)	-2.148
O=C(c1ccc[nH]1)N1CCCC1c1nc(-c2ccccc2)n[nH]1 (stereo unspecified)	3.184
Cc1cc(-c2ccc(=O)n(CCNC(=O)C3CCC3)n2)c(C)o1	82.02
COc1cccc(CN2CCC3(CC2)CCN(c2ncc(F)cn2)C3)c1.O=C(O)C(F)(F)F	3.548
Cc1nc(C(NC(=O)c2cc(C(C)C)[nH]n2)c2ccccc2)n[nH]1 (stereo unspecified)	-6.911
CSc1cc2c(cc1NC(=O)NCc1ccncc1)OCCO2	0.1832
C=Cn1ncc(CN2C[C@@H]3CCCN3C[C@@H]2CCSC)c1C	137.5
Fc1ccc(CN2CCc3ncnc(C4CC4)c3CC2)cc1.O=C(O)C(F)(F)F	98.26
CCS(=O)(=O)N1Cc2[nH]nc(COCc3cccnc3)c2C1.O=C(O)C(F)(F)F	98.27
c1cncc(NCCNC2CCSCC2)c1	-10.95
CC(C)(C)CC(=O)NCC1CCCS1 (stereo unspecified)	-1.096
COc1nn(C)cc1C(=O)N1CCC(c2nnc(C3CC3)o2)CC1	8.567

SMILES	Percent Effect [%]
N#Cc1c(Cl)nsc1NCc1ccc(N2CCCC(C(N)=O)C2)cc1 (stereo unspecified)	6.894
Cn1nc(C(=O)NCc2ccccn2)c2c1CCS(=O)(=O)C2	2.968
Cc1cc(N2CCCC(c3[nH]ncc3Cc3ccccc3)C2)nc(N)n1 (stereo unspecified)	51.86
CC1CN(CCc2ccccn2)CCN1c1ccc2nncn2n1 (stereo unspecified)	129.7
Cn1nc(CC(C)(C)C)cc1NC(=O)c1ccc(CNC(N)=O)cc1	-16.73
CC(=O)Nc1nc(CN(C)CC2CCCN2c2cccnn2)cs1 (stereo unspecified)	10.35
CCC(Nc1ccc(Oc2ccccc2OC)cc1)C(N)=O (stereo unspecified)	11.69
CC(NC(=O)c1cc2n(n1)CCCN(C)C2)c1cn2ncsc2n1 (stereo unspecified)	2.374
O=C(NCc1ccccc1CN1CCCC1=O)Nc1nccs1	-2.659
Cc1ccc(C(=O)N(Cc2cccc(F)c2)C2CC2)c(=O)[nH]1	-0.8552
CC(C)(C)OC(=O)N1CCC(NCc2cnn(C(C)(C)C)c2)CC1	-19.8
CCn1ncnc1CN(CCOC)Cc1ccc(C)cc1	-0.7993
CN(Cc1nc(CC2CC2)no1)CC1COc2ccccc2O1 (stereo unspecified)	-4.512
CN1CCN(c2ccc(NS(=O)(=O)c3ccc(Cl)s3)cc2C(=O)O)CC1	118.1
CCc1nc(CN(C)C2CCN(CCn3cc(C#N)cn3)C2)no1 (stereo unspecified)	10.97
CC1CCN(S(=O)(=O)NC2CCCCNC2=O)CC1 (stereo unspecified)	36.47
Cc1cc(C)n(CC2CCCN2CC(=O)NC2CCOCC2)n1 (stereo unspecified)	-0.8879
CN1CCc2c(c(COc3cncnc3)nn2CC2CC2)C1.O=C(O)C(F)(F)F	-14.06
CC(O)(CNC(=O)c1cccnc1-n1cccn1)c1ccsc1 (stereo unspecified)	107.4
NC(=O)C1CCCN(c2ncnc3c2Cc2ccccc2OC3)C1 (stereo unspecified)	10.44
Cc1nn2cc(CCNC(=O)c3cc(C(C)C)nn3C)nc2s1	-16.47
O=C(NC1CCCOc2cc(Cl)ccc21)c1ccc(=O)[nH]n1 (stereo unspecified)	103.9
CCc1cnc(N)nc1NCCCN1CCCCC1CO (stereo unspecified)	90.38
CCc1cccc2cc(CNCCOC)c(=O)[nH]c12	77.28
COc1ccc2c(ccn2CCC(=O)Nc2nc[nH]n2)c1	112.1
CN(C)S(=O)(=O)N1CCCC(c2cccc(Cc3ccc(F)cc3)n2)C1 (stereo unspecified)	101

SMILES	Percent Effect [%]
Cn1ccnc1CN(CCO)C(=O)c1cc2ccccc2o1	4.663
Cc1cnn(CC2CCCN2C(=O)c2cc(C)no2)c1 (stereo unspecified)	3.618
Cc1ccc(-n2nc(C)c3c2NC(=O)CC3c2cnc(N)s2)cc1 (stereo unspecified)	19.39
CC(=O)N1CC(C)CN(C(=O)c2cscn2)c2ccccc21 (stereo unspecified)	95.98
CC(NC(=O)c1cccs1)C(=O)NCc1cccnc1N1CCCCC1 (stereo unspecified)	-0.6319
CC(=O)N1CCCCC1c1cc(C(=O)N2CCOCC2)[nH]n1 (stereo unspecified)	-8.904
CNC(=O)[C@H]1C[C@@H]2CN(C(=O)c3ccccn3)C[C@@H]2N1S(C)(=O)=O.O=C(O)C(F)(F)F	96.47
CNC(=O)C(C)(C)CNC(=O)Nc1cc(C)ccn1	-2.642
Cc1nc(CN2CCCC(c3nccs3)C2)cs1 (stereo unspecified)	114.8
COc1cc(C2(C(=O)N3CCN(CC(C)(C)O)CC3)CC2)ccc1C	-9.844
O=C1OCCN1c1cccc(CNS(=O)(=O)Cc2ccc(F)cc2)c1	-0.8668
CC(C)NC(=O)N1CCc2onc(C(=O)Nc3cccnc3)c2C1.O=C(O)C(F)(F)F	-28.12
Cc1cc(C[S+]([O-])CC(=O)NCc2cccc(Cl)c2)no1 (stereo unspecified)	98
CN(C)C[C@@H]1CN(C(=O)c2cc(S(N)(=O)=O)ccc2F)C[C@@H]1CO	8.109
COc1ccccc1C(NC(=O)CN(C)C(C)C)c1noc(C)n1 (stereo unspecified)	-26.87
O=C(NCc1ccccc1CN1CCCC1)Nc1nncs1	6.886
COCCOc1ccccc1CNCc1c(C)nn(C)c1N(C)C	3.924
Cn1cc(C2CCCN2C(=O)Cn2ccc3ccc(Cl)cc32)cn1 (stereo unspecified)	-41.07
COc1cc(F)ccc1-c1cc(N)ccn1	-8.193
CCOc1cc(C)nc(N2CCN(C(=O)CC)CC2)n1	-2.122
O[C@@H]1CN(Cc2cc(Cl)cc3cccnc23)C[C@@H]1O	10.63
NC(=O)NC(=O)CCN(Cc1ccccc1)CC1CCOCC1	-17.87
CCN1C[C@H]2CCN(C(C)=O)CC[C@H]2S1(=O)=O	7.241
CSc1nccn1-c1cccc(C(=O)NCCN2CCS(=O)(=O)CC2)c1	100.7
COc1ccc(C(=O)N2CCC(Nc3ccc(C)nn3)CC2)c(F)c1	-2.664
COC(=O)c1ccc(S(=O)(=O)NCc2cccnc2N(C)C)cc1	-18.83

SMILES	Percent Effect [%]
O=C(Cc1ccon1)N(CCC(F)(F)F)C1CCCC1	-15
Cc1ncsc1C(=O)N1CCCC(n2cncn2)C1 (stereo unspecified)	88.89
CCOC(=O)CCC(=O)N1CC(c2nc(Cc3ccccc3)no2)C1	-13.25
Cc1ccccc1C(C(=O)N(Cc1cnn(C)c1)CC(C)C)N(C)C (stereo unspecified)	-6.978
CCOC(=O)C(C)NC(=O)N1CCN(c2nc3ccccc3n2C)CC1 (stereo unspecified)	155.3
Cc1cc(C2CCC2)nc(N(C)Cc2cc(-c3ccccn3)no2)n1	38.25
CC(CNS(C)(=O)=O)Oc1cccc(Cl)c1 (stereo unspecified)	-10.77
NC(=O)NC(=O)CCSCc1coc(-c2cccc(Cl)c2)n1	85.07
Cc1cc(C(=O)N2CCC(C)CC2)ccc1NS(C)(=O)=O	7.517
CC(C)N(C)C(=O)C1=NOC2(CCN(C(=O)c3cccn3C)C2)C1 (stereo unspecified)	84.53
COc1cccc2c1OCC(C(=O)NCCc1nnc(N)s1)C2 (stereo unspecified)	12.39
O=C(NCC1(O)CCOC1)c1ccccc1Cl (stereo unspecified)	-4.323
CCCn1cc(C(=O)NC(CC(=O)O)c2ccco2)c(C)n1 (stereo unspecified)	-1.122
COCCS(=O)(=O)N(Cc1cscn1)c1ccccc1	-16.91
O=C(c1ccc(Cl)cn1)N1CCC(COCc2ccccc2)C1 (stereo unspecified)	7.677
Cc1cc(CN(C)C(=O)C(c2ccccc2C)N(C)C)on1 (stereo unspecified)	-6.719
CC(C)c1ncc2c(n1)CN(Cc1nc(-c3cccnc3)no1)CC2	97.53
CN(C)C(=O)CN1C[C@@H]2CC[C@H](C1)N(C/C=C/c1ccc(F)cc1)C2	0.7109
O=C(c1cnccn1)N1CCN(Cc2ccncc2)c2ncccc2C1	-4.343
CC(C)Cc1cn(C2CCN(C(C)CCn3cccn3)CC2)nn1 (stereo unspecified)	2.161
CC(C)NC(=O)Nc1ccccc1CN1CCOCC1	8.436
CC1CCN(c2nccn3c(=O)[nH]nc23)CC1	109.7
COc1ccc(-n2cccn2)c(CN2CCOCC(CN(C)C)C2)c1 (stereo unspecified)	-24.66
